About 1,500 (3.8%) of roughly 39,000 compounds were called active. The sample holds actives, similar compounds and a random draw of the others, so the mix is not that of the screen.

The test system of the assay is HSkMC (human skeletal muscle cells). In words: cytotoxicity call (relative viability < 0.9). The conditions noted are these: 10 µM.
Regarding `Cc1ccc(-c2ccc3c(c2)O[C@H](CN(C)C(=O)Nc2ccc(C(F)(F)F)cc2)[C@H](C)CN([C@@H](C)CO)S3(=O)=O)cc1`, the cytotoxicity call is “inactive”.
The value for `CCC(C)(C)c1ccc(CC(C)CN2CC(C)OC(C)C2)cc1.Cl` (centres undefined) was “inactive”.
As for `C[C@@H]1CCCCO[C@H](CN(C)Cc2ccc(Cl)c(Cl)c2)[C@@H](C)CN([C@H](C)CO)C(=O)c2cc(NC(=O)C3CCCCC3)ccc2O1`, the cytotoxicity call is “inactive”.
The result for `C[C@@H]1CN([C@@H](C)CO)C(=O)c2cc(NC(=O)Nc3ccc(F)cc3)ccc2O[C@H]1CN(C)Cc1ccc(C(F)(F)F)cc1` reads “active”.
Turning to `CN(C)CCO[C@@H]1CC[C@@H]2[C@H]1OCCN2S(C)(=O)=O`, the cytotoxicity call was “inactive”.
On to `CC(C)(C)c1cc(NC(=O)Nc2ccc(Oc3ccnc4nc(O)cnc34)cc2F)n(-c2ccccc2)n1`, for which the cytotoxicity call was “active”.
The value for `C[C@@H]1CN([C@H](C)CO)C(=O)c2c(c3ccccc3n2C)-c2ccccc2CO[C@@H]1CN(C)C(=O)Nc1cccc(Cl)c1Cl` was “active”; that for `C[C@H](CO)N1C[C@H](C)[C@H](CN(C)C(=O)c2cnccn2)Oc2cc(Br)ccc2S1(=O)=O` was “inactive”; that for `COc1ccc(S(=O)(=O)N(C)C[C@H]2Oc3c(NC(=O)Nc4c(C)noc4C)cccc3C(=O)N([C@@H](C)CO)C[C@@H]2C)cc1` was “inactive”.
The value for `COCCNC(=O)C[C@@H]1CC[C@@H](NS(=O)(=O)c2ccc(C)cc2)[C@H](CO)O1` was “inactive”.
The result for `Cc1ccc(S(=O)(=O)Nc2ccc3c(c2)C(=O)N([C@@H](C)CO)C[C@H](C)[C@H](CN(C)Cc2ccc(Cl)c(Cl)c2)O3)cc1` reads “inactive”.
In the case of `O=C(O)[C@]1(O)C[C@@H](O)[C@@H](O)[C@H](O)C1`, the cytotoxicity call was “inactive”.
The result for `C[C@@H]1CN([C@@H](C)CO)C(=O)Cc2cc(NS(=O)(=O)c3cccs3)ccc2O[C@@H]1CN(C)S(=O)(=O)c1cccs1` reads “inactive”.
`C[C@H]1CCCCO[C@@H](CN(C)C(=O)Nc2ccc3c(c2)OCO3)[C@@H](C)CN([C@@H](C)CO)C(=O)c2cc(NS(=O)(=O)c3cccs3)ccc2O1`: the cytotoxicity call was “inactive”.
For the molecule `CCS(=O)(=O)Nc1ccc2c(c1)C(=O)N(C)C[C@@H](OC)[C@@H](C)CN(Cc1nccs1)[C@@H](C)CO2`, the cytotoxicity call is “inactive”.
The value for `Cc1noc(C)c1NC(=O)Nc1ccc2c(c1)C(=O)N([C@@H](C)CO)C[C@@H](C)[C@@H](CN(C)CC1CCCCC1)OCCCC[C@H](C)O2` was “inactive”; that for `COc1ccc2c(-c3ccc(Cl)cc3)c(C)oc2c1` was “inactive”; that for `C[C@@H]1CN([C@H](C)CO)C(=O)c2cccc(NC(=O)Nc3ccccc3)c2O[C@H]1CN(C)Cc1ccc(-c2ccccc2)cc1` was “active”.
The result for `C[C@H](CO)N1C[C@H](C)[C@H](CN(C)CC2CCCCC2)Oc2ccc(NC(=O)Nc3cccc4ccccc34)cc2CC1=O` reads “inactive”.
The result for `C[C@H]1CN([C@@H](C)CO)C(=O)c2cccc(NC(=O)c3cnccn3)c2O[C@@H]1CN(C)S(=O)(=O)c1cccs1` reads “inactive”; that for `CC(C)NC(=O)Nc1cccc2c1O[C@@H](CN(C)Cc1ccc3c(c1)OCO3)[C@@H](C)CN([C@H](C)CO)C2=O`, “inactive”; that for `C[C@H](CO)N1C[C@H](C)[C@H](CN(C)Cc2ccc(-c3ccccc3)cc2)Oc2ccc(NC(=O)Nc3ccc(C(F)(F)F)cc3)cc2CC1=O`, “active”.
Take `Cc1ccc(S(=O)(=O)N(C)C[C@H]2Oc3ccc(NS(=O)(=O)c4ccc(F)cc4)cc3C(=O)N([C@H](C)CO)C[C@H]2C)cc1`: the cytotoxicity call was “inactive”.
The value for `C[C@@H]1CN([C@H](C)CO)C(=O)Cc2cc(NC(=O)Nc3cccc4ccccc34)ccc2O[C@H]1CN(C)Cc1ccc(-c2ccccc2)cc1` was “inactive”; that for `C[C@H](CO)N1C[C@H](C)[C@H](CN(C)Cc2ccc(C(F)(F)F)cc2)OCCCC[C@H](C)Oc2ccc(NC(=O)Nc3ccc4c(c3)OCO4)cc2C1=O` was “inactive”; that for `COc1ccc(NC(=O)N(C)C[C@@H]2OCCCC[C@H](C)Oc3ccc(NC(=O)Nc4ccc(C(F)(F)F)cc4)cc3C(=O)N([C@H](C)CO)C[C@@H]2C)cc1` was “inactive”.
In the case of `C[C@H](CO)N1C[C@H](C)[C@@H](CN(C)Cc2ccc3c(c2)OCO3)Oc2cc(C#CCN(C)C)ccc2S1(=O)=O`, the cytotoxicity call is “inactive”.
The value for `COc1ccccc1C#Cc1ccc2c(c1)O[C@@H](CN(C)Cc1cncnc1)[C@@H](C)CN([C@@H](C)CO)S2(=O)=O` was “inactive”.
The result for `COc1cc(/C=C/C(=O)N2CCC=CC2=O)cc(OC)c1OC(=O)CCCCCCCCCCC(=O)Oc1c(OC)cc(/C=C/C(=O)N2CCC=CC2=O)cc1OC` reads “inactive”; that for `COc1ccc(CN(C)C[C@H]2Oc3ccc(NC(=O)Nc4ccc(C(F)(F)F)cc4)cc3C(=O)N([C@H](C)CO)C[C@H]2C)cc1`, “inactive”.
For `C[C@H](CO)N1C[C@H](C)[C@H](CN(C)C(=O)Nc2ccc(C(F)(F)F)cc2)OCCCC[C@H](C)Oc2ccc(NC(=O)c3ccccc3)cc2C1=O`, the cytotoxicity call is “inactive”.
The value for `Clc1ccc(/C=N/Cc2ccc(-c3cccs3)s2)cc1` was “inactive”; that for `C[C@@H]1CN([C@@H](C)CO)C(=O)c2cc(NC(=O)Nc3ccc(C(F)(F)F)cc3)ccc2O[C@@H](C)CCCCO[C@H]1CN(C)C(=O)Cc1ccccc1` was “active”; that for `COc1ccc(NC(=O)Nc2ccc3c(c2)C(=O)N([C@@H](C)CO)C[C@@H](C)[C@@H](CN(C)C(=O)Nc2cccc4ccccc24)O3)cc1` was “active”.
As to `Cc1ccc(S(=O)(=O)Nc2ccc3c(c2)C(=O)N([C@H](C)CO)C[C@H](C)[C@H](CN(C)Cc2ccc(C(F)(F)F)cc2)OCCCC[C@H](C)O3)cc1`, the cytotoxicity call is “active”.
As to `COc1ccc(CN(C)C[C@H]2OCCCC[C@H](C)Oc3ccc(NC(=O)Nc4cccc5ccccc45)cc3C(=O)N([C@H](C)CO)C[C@@H]2C)cc1`, the cytotoxicity call was “inactive”.
The value for `COc1ccc(NC(=O)N2C[C@H](O)COC[C@@H]3O[C@H](CC(=O)NCc4ccccc4OC)CC[C@H]32)cc1` was “inactive”; that for `C[C@H](CO)N1C[C@H](C)[C@H](CN(C)Cc2ccc(Oc3ccccc3)cc2)Oc2ccc(NC(=O)Nc3ccc(F)cc3)cc2C1=O` was “active”; that for `Cc1c2occ(C(C)(C)C)c2cc2c3c(c(=O)oc12)CCCC3` was “inactive”.
The result for `Cc1noc(C)c1NC(=O)Nc1cccc2c1O[C@@H](CN(C)S(=O)(=O)c1ccccc1)[C@@H](C)CN([C@H](C)CO)C2=O` reads “inactive”.
The result for `C[C@H](CO)N1C[C@H](C)[C@@H](CN(C)Cc2ccccc2)OCCCC[C@H](C)Oc2ccc(NC(=O)c3ccncc3)cc2C1=O` reads “inactive”.
As to `C[C@@H]1CN([C@H](C)CO)C(=O)c2cccc(NC(=O)Nc3ccccc3)c2O[C@@H]1CN(C)C(=O)Nc1cccc2ccccc12`, the cytotoxicity call is “inactive”.
The value for `C[C@@H]1CCCCO[C@@H](CN(C)C(=O)Nc2cccc3ccccc23)[C@H](C)CN([C@@H](C)CO)C(=O)c2cc(NS(=O)(=O)c3ccc(Cl)cc3)ccc2O1` was “inactive”; that for `COc1ccc(CCNC(=O)[C@@]2(Sc3ccc(C)cc3)CC(=O)N(C(C)C)[C@@H]2c2ccc(CO)cc2)cc1` was “inactive”.
